From PubChem BioAssay AID540355 (National Center for Advancing Translational Sciences (NCATS), 2011)
The list shows a part of the results. Inconclusive results are not listed. Calls of active or inactive are those of the source. Calls come from the whole dose curve; as a rule, active = well fitted inhibition curve with a large enough effect; inconclusive = small, poorly fitted or top-dose-only effect; inactive = no such curve, though single readings can be large or run the other way.

target: 4'-phosphopantetheinyl transferase Sfp (Bacillus subtilis (strain 168)) (UniProt P39135); test: Gel-Based Assay for Inhibitos of Bacillus subtilis Sfp phosphopantetheinyl transferase (PPTase): Chemistry Optimization Followup; conditions: purified Sfp PPTase, gel-based product detection; series mostly up to 250 µM; activity change, negative = inhibition: at the top concentration
Sequence (P39135 whole entry, looked up): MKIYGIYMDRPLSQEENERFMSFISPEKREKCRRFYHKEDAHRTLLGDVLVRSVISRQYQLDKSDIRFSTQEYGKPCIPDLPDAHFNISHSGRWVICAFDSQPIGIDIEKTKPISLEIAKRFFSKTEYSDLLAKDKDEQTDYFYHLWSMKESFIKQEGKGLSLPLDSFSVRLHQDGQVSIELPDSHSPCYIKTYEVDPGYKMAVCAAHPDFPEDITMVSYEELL
Description: The covalent attachment of a phosphopantetheinyl (4'-PP) arm to a variety of synthases and other proteins is a key posttranslational protein modification. The 4'-PP is installed on the proteins post-translationally from coenzyme A (CoA) on a conserved serine residue by action of phosphopantetheinyl transferase (PPTase) enzymes. Phosphopantetheinylation is essential for synthase activity, and removal of the PPTase gene precludes natural product synthesis in microorganisms, or in the case of fatty acid biosynthesis, renders the organism unviable. PPTase enzymes belong to a distinct structural superfamily. Within bacteria, these enzymes are grouped into two classes based upon primary structure, the AcpS-Type and Sfp-Type PPTases.
Sfp-type PPTases, corresponding to an activator of surfactin production in Bacillus subtilis, are responsible for modifying type I polyketide and nonribosomal peptide synthases of prokaryotes. Sfp-type PPTases are responsible for the activation of a variety of pathogen-associated virulence factors. Among these compounds are toxins such as mycolactone from Mycobacterium ulcerans, siderophores such as vibriobactin from Vibrio cholerae or mycobactin from Mycobacterium tuberculosis, as well as the mycolic acids which form the waxy cell wall of Mycobacteria. The biosyntheses of these natural products are considered attractive targets for drug design.
In this assay, compounds were evaluated by monitoring of fluorescence transfer to whole carrier protein substrates via polyacrylamide gel electrophoresis. See Yasgar, et al. (PMID: 20094656) for further details on assay. This assay was used to evaluate follow-up compounds from the primary screen (AID: 1490).
NIH Chemical Genomics Center [NCGC]
NIH Molecular Libraries Probe Centers Network [MLPCN]
Assay Submitter (PI): Michael Burkart, University of California, San Diego
A DMSO solution of confirmed hits (0.5 microL) was added to a 1.33X enzyme solution (15 microL, containing 26.6 nM Sfp, 66 mM HEPES, 13.3 mM MgCl2, 0.0133% NP-40, 0.133% BSA, pH 7.6). After a 10 minute incubation, the enzymatic reaction was initiated by the addition of 4 X substrate solution (4 microL, containing 50 microM Rhodamine CoA and 50 microM apo-Actinorhodin-ACP). The reactions were terminated after a 30 minute incubation at room temperature by the addition of 2X quench solution (20 microL, containing 4 M Urea, 25 mM EDTA, 0.004% phenol red, pH 8.0). Samples were separated under native conditions on a 20% polyacrylamide gel using standard Laemmli conditions. Following the run, gels were imaged with a Chemi-Doc Plus imager (Bio-Rad, Hercules, CA) and band intensity quantified using the ImageJ software package. Pixel density values were normalized to control wells (SCH202676) and fit with the 4-parameter Hill equation using in-house tools.

Potency, active:
Cc1ccc(N2CCN(C(=S)Nc3cc(C)ccn3)CC2)cc1 3.16 µM
Cc1cc(C)nc(NC(=S)N2CCN(c3ccc4nonc4c3)CC2)c1 10 µM
COc1ccnc(NC(=S)N2CCN(c3ncc(C(F)(F)F)cc3Cl)CC2)c1 3.02 µM
Cc1cc(C)nc(NC(=S)N2CCN(c3ccc(Cl)cc3C(F)(F)F)CC2)c1 6.75 µM
Cc1cc(C)nc(NC(=S)N2CCN(c3cccc(C#N)c3)CC2)c1 10 µM
Cc1cc(C)nc(NC(=S)N2CCN(c3cccc(C(F)(F)F)c3)CC2)c1 1.58 µM

Activity change, negative = inhibition, inactive:
COc1cccc(NC(=S)N2CCN(c3ccc(Cl)cc3Cl)CC2)n1 44.2%
FC(F)(F)c1cccc(N2CCN(C(=S)Nc3ccncc3)CC2)c1 5.42%
COc1cccc(NC(=S)N2CCN(c3ccccc3C(F)(F)F)CC2)n1 61.4%
